Measurements reported in PubChem BioAssay AID2284385 (EPA ToxCast).
Active and inactive are the calls of the source. Rule for the calls: active = hit-call score of the fitted dose curve at least 0.9, where 1 is the maximum; inactive = score below 0.9.

molecular target: human Peroxisome proliferator-activated Receptor alpha (PPARa), PPARA (gene 5465) (UniProt Q07869); test: ERF_TW_NR_COA_hPPARA: Eurofins (ERF) Nuclear Receptor (NR) Functional Coactivator Assay for human Peroxisome proliferator-activated Receptor alpha (PPARa) Agonism & Antagonism, conducted at Taiwan lab site
Sequence (Q07869 whole entry, looked up): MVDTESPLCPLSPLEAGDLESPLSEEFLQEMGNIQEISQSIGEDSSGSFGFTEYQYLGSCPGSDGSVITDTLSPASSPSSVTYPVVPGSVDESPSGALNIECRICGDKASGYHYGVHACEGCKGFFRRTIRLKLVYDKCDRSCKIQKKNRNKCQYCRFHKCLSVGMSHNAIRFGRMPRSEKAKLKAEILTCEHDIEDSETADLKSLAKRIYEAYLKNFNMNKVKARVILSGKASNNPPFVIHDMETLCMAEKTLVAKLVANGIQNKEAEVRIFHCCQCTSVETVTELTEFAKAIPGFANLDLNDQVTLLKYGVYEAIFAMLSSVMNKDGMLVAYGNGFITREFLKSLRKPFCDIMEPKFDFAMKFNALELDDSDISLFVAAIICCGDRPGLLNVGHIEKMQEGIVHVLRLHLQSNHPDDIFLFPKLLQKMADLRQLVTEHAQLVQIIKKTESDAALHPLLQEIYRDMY
Procedure: ERF_TW_NR_COA_hPPARA is a biochemical, single-readout assay that uses extracted gene-proteins in a cell-free assay. Measurements were taken 3 hours after chemical dosing in a 96-well plate. See PPARalpha Human NHR Functional Agonist Coactivator Assay, Panlabs.ERF_TW_NR_COA_hPPARA is an assay component calculated from the ERF_TW_NR_COA_hPPARA assay. It is designed to measure FRET using a type of binding reporter as detected by fluorescence intensity of GW7647 with fluorimetry technology.Data from the assay component ERF_TW_NR_COA_hPPARA was analyzed at the assay endpoint, ERF_TW_NR_COA_hPPARA, in the positive analysis fitting direction relative to DMSO as the negative control and baseline of activity. Using a type of binding reporter, gain-of-signal activity can be used to understand changes in binding as they relate to gene PPARA. To generalize the intended target to other relatable targets, this assay endpoint is annotated to the nuclear receptor intended target family, where the subfamily is non-steroidal.
Human recombinant peroxisome proliferators-activated receptor alpha (PPARA, PPARa, PPAR-alpha) hPPAR, NR1C1) receptors expressed in insect are used. Test compound and/or vehicle is incubated with the 2.5 nM receptors and binding buffer in modified kit buffer pH 7.4 for 3 hours at RT. Determination of the amount of complex formed is read microplate reader (excitation:337 nm, emission: 520/490 nm). Test compound-induced increase fluorescence by 50 percent or more (>/=50%) relative to the 1 uM GW7647 response indicates possible PPARa receptor agonist activity. Test compound-induced inhibition of 20 nM GW7647-induced fluorescence response by 50 percent or more (>/=50%) indicates receptor antagonist activity.

Row | SMILES | outcome | AC50
1 | O=C(O)C(F)(F)C(F)(F)C(F)(F)C(F)(F)C(F)(F)C(F)(F)C(F)(F)C(F)(F)Cl | inactive | 
2 | CN(CCOc1ccc(CC2SC(=O)NC2=O)cc1)c1ccccn1 (configuration not stated) | inactive | 
3 | O=C(CC(=O)C(F)(F)C(F)(F)C(F)(F)F)c1cccs1 | inactive | 
4 | O=C(O)C(F)(F)C(F)(F)C(F)(F)C(F)(F)C(F)(F)C(F)(F)C(F)F |  | 31.1 µM (active)
5 | O=C(Cl)C(F)(F)C(F)(F)C(F)(F)C(F)(F)C(F)(F)C(F)(F)F |  | 31.6 µM (active)
6 | O=C(O)CCC(F)(F)C(F)(F)C(F)(F)F | inactive | 
7 | CC(C)(Oc1ccc(C(=O)c2ccc(Cl)cc2)cc1)C(=O)O |  | 15.7 µM (active)
